# In PubChem BioAssay:
# Records with an inconclusive call do not appear. Calls of active or inactive are those of the source.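 Rule for the calls: active = viability at or below 27.92% in each of two runs, the all-compound median minus 4 SD; inconclusive = no clear call, values can overlap the other calls; inactive = the rest.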
# Assay: growth suppression of PTEN-deleted HCT116, pilot screen, cell-based, HCT116 clonal line, CellTiter-Glo (AID 824);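 note: 0% = 20 µM Hyamine control and 100% = vehicle cell control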
# Conditions: 60 h, at 10 µM, hits give low values
row,SMILES,viability
1,CCOc1ccc(OCC)c(Nc2cc(C)nc3ncnn23)c1,87.7% (inactive)
2,O=C(COc1ccc(Cl)cc1)OCC(=O)N1CCCC1,95.3% (inactive)
3,O=C(CSc1nnc(-c2ccccn2)n1Cc1ccco1)c1ccc(Cl)cc1,82% (inactive)
4,CCc1ccccc1NC1c2ccccc2C(=O)N1Cc1ccco1 (stereo not given),84.8% (inactive)
5,C=C1CC2C=C(NC(C)=O)CC(C1)C2 (stereo not given),95.6% (inactive)
6,O=C(NC1CCCc2ccccc21)C1CCN(c2c(N3CCCC3)c(=O)c2=O)CC1 (stereo not given),90% (inactive)
7,CSc1cccc(NS(=O)(=O)c2cccc3nsnc23)c1,93.3% (inactive)
8,O=C1c2oc3ccccc3c(=O)c2C(c2cccc(O)c2)N1c1ccccn1 (stereo not given),79.6% (inactive)
9,COc1cc(SC)ccc1C(=O)Nc1ccc2c(c1)OCCO2,65.8% (inactive)
10,Cc1occc1-c1nc(-c2ccccn2)no1,67.7% (inactive)
11,Cc1ccccc1NS(=O)(=O)c1cccc(-c2nnc(-c3ccccc3)o2)c1,85.7% (inactive)
12,O=C(N[C@@H](Cc1ccccc1)C(=O)O)c1cccnc1,96.2% (inactive)
13,COc1ccccc1-n1c2c(cc(C(=O)N3CCC(C)CC3)c1=O)C(=O)CC(C)(C)C2,90.7% (inactive)
14,O=C(c1cc(-c2ccccc2O)on1)N1CCCC1,90.7% (inactive)
15,CSc1ccc(S(=O)(=O)Nc2ccc3c(c2)OCCO3)cc1,71.9% (inactive)
16,Cn1c(=O)c2c(nc(N3CCN(Cc4ccccc4)CC3)n2CCSc2ncccn2)n(C)c1=O,106% (inactive)
17,Cc1cccc(-c2nc(CS(=O)CC(=O)N3CCc4ccccc4C3)c(C)o2)c1 (stereo not given),88.8% (inactive)
18,CCCN1CCN(C(=O)Cn2ncc3ccccc32)CC1,98.2% (inactive)
19,Cc1ccc(CNC(=O)CS(=O)Cc2nc(-c3cccs3)oc2C)cc1 (stereo not given),92.7% (inactive)
20,CC(C)N(Cc1nc(-c2ccccc2)no1)C(=O)COc1ccccc1,89.7% (inactive)

row,SMILES,viability
1,COc1ccc(Cl)cc1NC(=O)Cn1c(=O)n2nc(C)nc2c2ccccc21,87.8% (inactive)
2,COc1cc2c(=O)n(Cc3ccccc3)c(=O)n(CC(=O)NCC3CCCO3)c2cc1OC (stereo not given),94.1% (inactive)
3,O=C(Cc1cc(=O)[nH]c(=O)[nH]1)N1CCN(C(=O)c2ccco2)CC1,95.6% (inactive)
4,O=S(=O)(NCCSc1nc2ccccc2o1)c1ccccc1,89% (inactive)
5,Cc1cc(Nc2cc(C(=O)O)ccc2C)n2ncnc2n1,102% (inactive)
6,CC1CN(c2nc3c(c(=O)[nH]c(=O)n3C)n2Cc2ccccc2F)CC(C)O1 (stereo not given),90.7% (inactive)
7,COc1ccc(-c2cn3c(C)c(C(=O)NC(C)(C)C)sc3n2)cc1,85.7% (inactive)
8,C=C(C)Cn1c(C2CC(=O)N(c3ccccc3F)C2)nc2ccccc21 (stereo not given),105% (inactive)
9,O=C1C2CCCN2C(c2ccc(F)c(F)c2)N1c1cccc(Cl)c1 (stereo not given),100% (inactive)
10,COc1ccc(C2CC(=O)N3CN(c4ccc(C)c(Cl)c4)CSC3=C2C#N)cc1 (stereo not given),89.5% (inactive)
11,O=C(c1ccco1)c1cn[nH]c1-c1ccc(Cl)cc1O,83.4% (inactive)
12,O=C(Cn1cc(C(=O)c2cccs2)c2ccccc21)NCc1ccc2c(c1)OCO2,86.4% (inactive)
13,O=C(NCCCN1CCOCC1)C1CCC(=O)N1CCc1ccccc1 (stereo not given),96.7% (inactive)
14,O=C(Nc1ccc2c(c1)OCO2)C(c1ccccc1)N1CCCCC1 (stereo not given),93.2% (inactive)
15,COc1ccccc1-n1c(CNC(=O)c2ccco2)nnc1SCC(=O)Nc1nccs1,66.2% (inactive)
16,Cc1c(N2C(=O)CSC23C(=O)Nc2ccccc23)c(=O)n(-c2ccccc2)n1C (stereo not given),91.8% (inactive)
17,CCCc1nnc(NC(=O)CCC(=O)O)s1,95.4% (inactive)
18,CC1CCN(c2nc(-c3ccco3)c3c(c2C#N)CC(C)(C)OC3)CC1,89.6% (inactive)
19,CCCn1c(CN2CCN(C(=O)OCC)CC2)nc2c1c(=O)n(C)c(=O)n2C,86.5% (inactive)
20,Cc1ccc(C)c(N2CCN(CC(=O)Nc3ccc4[nH]c(=O)[nH]c4c3)CC2)c1,89.1% (inactive)
